Experimental data from PubChem BioAssay AID1159580 (chemical genetic matrix, 2015).
Hit rate of the full screen: of about 5,500 compounds, about 2,000 (36%) were called active. Not shown: some 18% with an inconclusive outcome. Some of the results follow. A number with no mark means an inactive call. No stated cut-off is given here; in the data, active means normalized growth mostly below about 0.91 (no sharp cut-off); inconclusive means no clear call, values can overlap the other calls; inactive means mostly above about 0.92.

Assay: chemical genetic growth profiling, strain panel (AID 1159580);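 further: tested at 20 µM; growth read once vehicle control cultures reached saturation at 30 °C; 1 = growth at the plate median or of vehicle wells; lower values mean less growth of the strain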
Details: growth OD
[1] = S. cerevisiae deletion strains, locus YJR075W, strain HOC1, active compounds read low
[2] = S. cerevisiae deletion strains, locus YMR307W, strain GAS1, active compounds read low
[3] = S. cerevisiae deletion strains, locus YNL128W, strain TEP1, active compounds read low
[4] = S. cerevisiae deletion strains, locus YNL322C, strain KRE1, active compounds read low
[5] = S. cerevisiae deletion strains, locus YPL055C, strain LGE1, active compounds read low
[6] = S. cerevisiae deletion strains, locus YPL241C, strain CIN2, active compounds read low
[7] = S. cerevisiae deletion strains, locus YDL101C, strain DUN1, active compounds read low
[8] = S. cerevisiae deletion strains, locus YHR030C, strain SLT2, active compounds read low

## CCCn1c(=O)c2[nH]c(-c3ccc(OCC(=O)NCCN)cc3)nc2n(CCC)c1=O
S. cerevisiae deletion strains, locus YAL040C, strain CLN3, active compounds read low
  normalized growth: 1.05
S. cerevisiae deletion strains, locus YCL061C, strain MRC1 (second series), active compounds read low
  normalized growth: 0.984
S. cerevisiae deletion strains, locus YDR363W, strain ESC2, active compounds read low
  normalized growth: 0.983
S. cerevisiae deletion strains, locus YER002W, strain NOP16, active compounds read low
  normalized growth: 0.986
[1]
  normalized growth: 0.99
[2]
  normalized growth: 1.01
[3]
  normalized growth: 0.973
S. cerevisiae deletion strains, locus YNL175C, strain NOP13, active compounds read low
  normalized growth: 0.98
S. cerevisiae deletion strains, locus YNL197C, strain WHI3, active compounds read low
  normalized growth: 0.977
S. cerevisiae deletion strains, locus YNL224C, strain SQS1, active compounds read low
  normalized growth: 0.999
[4]
  normalized growth: 0.95
S. cerevisiae deletion strains, locus YOR083W, strain WHI5 (second series), active compounds read low
  normalized growth: 0.984
[5]
  normalized growth: 0.973
[6]
  normalized growth: 0.985

## CSc1cccc(N2C(=O)CC(c3c(Cl)cccc3Cl)CC2=O)c1
S. cerevisiae deletion strains, locus YAR019C, strain CDC15, active compounds read low
  normalized growth: 0.99
S. cerevisiae deletion strains, locus YBL105C, strain PKC1, active compounds read low
  normalized growth: 0.98
S. cerevisiae deletion strains, locus YBR135W, strain CKS1, active compounds read low
  normalized growth: 0.987
S. cerevisiae deletion strains, locus YBR136W, strain MEC1, active compounds read low
  normalized growth: 0.989
S. cerevisiae deletion strains, locus YBR160W, strain CDC28, active compounds read low
  normalized growth: 0.989
S. cerevisiae deletion strains, locus YDL017W, strain CDC7, active compounds read low
  normalized growth: 0.99
S. cerevisiae deletion strains, locus YDL028C, strain MPS1, active compounds read low
  normalized growth: 0.997
[7]
  normalized growth: 0.987
S. cerevisiae deletion strains, locus YDL108W, strain KIN28, active compounds read low
  normalized growth: 0.988
S. cerevisiae deletion strains, locus YDL132W, strain cdc53, active compounds read low
  normalized growth: 0.982
S. cerevisiae deletion strains, locus YDL214C, strain PRR2, active compounds read low
  normalized growth: 0.997
S. cerevisiae deletion strains, locus YDR052C, strain DBF4, active compounds read low
  normalized growth: 0.988
S. cerevisiae deletion strains, locus YDR054C, strain cdc34, active compounds read low
  normalized growth: 0.983
S. cerevisiae deletion strains, locus YDR226W, strain ADK1, active compounds read low
  normalized growth: 0.983
S. cerevisiae deletion strains, locus YDR477W, strain SNF1, active compounds read low
  normalized growth: 0.992
S. cerevisiae deletion strains, locus YER123W, strain YCK3, active compounds read low
  normalized growth: 0.975
S. cerevisiae deletion strains, locus YER133W, strain GLC7, active compounds read low
  normalized growth: 0.993
S. cerevisiae deletion strains, locus YFL009W, strain cdc4, active compounds read low
  normalized growth: 0.966
S. cerevisiae deletion strains, locus YFL029C, strain CAK1, active compounds read low
  normalized growth: 0.986
S. cerevisiae deletion strains, locus YFR003C, strain YPI1, active compounds read low
  normalized growth: 0.983
S. cerevisiae deletion strains, locus YFR019W, strain FAB1, active compounds read low
  normalized growth: 0.971
S. cerevisiae deletion strains, locus YFR028C, strain CDC14, active compounds read low
  normalized growth: 0.986
S. cerevisiae deletion strains, locus YGR040W, strain KSS1, active compounds read low
  normalized growth: 0.987
S. cerevisiae deletion strains, locus YGR052W, strain FMP48, active compounds read low
  normalized growth: 1.02
S. cerevisiae deletion strains, locus YGR092W, strain DBF2, active compounds read low
  normalized growth: 0.985
[8]
  normalized growth: 0.894
S. cerevisiae deletion strains, locus YHR079C, strain IRE1, active compounds read low
  normalized growth: 0.904
S. cerevisiae deletion strains, locus YHR082C, strain KSP1, active compounds read low
  normalized growth: 0.948
S. cerevisiae deletion strains, locus YHR205W, strain SCH9, active compounds read low
  normalized growth: 0.916
S. cerevisiae deletion strains, locus YIL147C, strain SLN1, active compounds read low
  normalized growth: 0.996
S. cerevisiae deletion strains, locus YJL095W, strain BCK1, active compounds read low
  normalized growth: 0.956
S. cerevisiae deletion strains, locus YJL128C, strain PBS2, active compounds read low
  normalized growth: 0.955
S. cerevisiae deletion strains, locus YJL157C, strain FAR1, active compounds read low
  normalized growth: 0.985
S. cerevisiae deletion strains, locus YJR016C, strain ILV3, active compounds read low
  normalized growth: 0.987
S. cerevisiae deletion strains, locus YJR066W, strain TOR1 (second series), active compounds read low
  normalized growth: 0.566 (active)
S. cerevisiae deletion strains, locus YJR066W, strain TOR1, active compounds read low
  normalized growth: 0.908
S. cerevisiae deletion strains, locus YKL048C, strain ELM1, active compounds read low
  normalized growth: 0.995
S. cerevisiae deletion strains, locus YKL067W, strain YNK1, active compounds read low
  normalized growth: 0.992
S. cerevisiae deletion strains, locus YKL101W, strain HSL1, active compounds read low
  normalized growth: 0.993
S. cerevisiae deletion strains, locus YKL193C, strain SDS22, active compounds read low
  normalized growth: 0.985
S. cerevisiae deletion strains, locus YKL203C, strain TOR2, active compounds read low
  normalized growth: 1.04
S. cerevisiae deletion strains, locus YLR113W, strain HOG1, active compounds read low
  normalized growth: 0.889
S. cerevisiae deletion strains, locus YLR133W, strain CKI1, active compounds read low
  normalized growth: 1
S. cerevisiae deletion strains, locus YLR403W, strain SFP1, active compounds read low
  normalized growth: 0.946
S. cerevisiae deletion strains, locus YML070W, strain DAK1, active compounds read low
  normalized growth: 0.995
S. cerevisiae deletion strains, locus YMR001C, strain CDC5, active compounds read low
  normalized growth: 0.992
S. cerevisiae deletion strains, locus YMR205C, strain PFK2 (second series), active compounds read low
  normalized growth: 0.997
S. cerevisiae deletion strains, locus YMR277W, strain FCP1, active compounds read low
  normalized growth: 0.983
S. cerevisiae deletion strains, locus YNL006W, strain LST8, active compounds read low
  normalized growth: 0.996
S. cerevisiae deletion strains, locus YNL020C, strain ARK1, active compounds read low
  normalized growth: 0.993
S. cerevisiae deletion strains, locus YNL161W, strain CBK1, active compounds read low
  normalized growth: 0.981
S. cerevisiae deletion strains, locus YNL183C, strain NPR1, active compounds read low
  normalized growth: 0.947
S. cerevisiae deletion strains, locus YNL207W, strain RIO2, active compounds read low
  normalized growth: 0.993
S. cerevisiae deletion strains, locus YNL222W, strain SSU72, active compounds read low
  normalized growth: 0.981
S. cerevisiae deletion strains, locus YNL307C, strain MCK1 (second series), active compounds read low
  normalized growth: 0.988
S. cerevisiae deletion strains, locus YOL078W, strain AVO1, active compounds read low
  normalized growth: 0.993
S. cerevisiae deletion strains, locus YOL136C, strain PFK27, active compounds read low
  normalized growth: 0.976
S. cerevisiae deletion strains, locus YOR061W, strain CKA2, active compounds read low
  normalized growth: 0.994
S. cerevisiae deletion strains, locus YOR119C, strain RIO1, active compounds read low
  normalized growth: 1
S. cerevisiae deletion strains, locus YOR231W, strain MKK1, active compounds read low
  normalized growth: 0.918
S. cerevisiae deletion strains, locus YOR329C, strain SCD5, active compounds read low
  normalized growth: 0.985
S. cerevisiae deletion strains, locus YPL031C, strain PHO85, active compounds read low
  normalized growth: 0.989
S. cerevisiae deletion strains, locus YPL153C, strain RAD53, active compounds read low
  normalized growth: 0.97
S. cerevisiae deletion strains, locus YPL204W, strain HRR25, active compounds read low
  normalized growth: 0.981
S. cerevisiae deletion strains, locus YPL209C, strain IPL1, active compounds read low
  normalized growth: 0.989
S. cerevisiae deletion strains, locus YPL256C, strain CLN2, active compounds read low
  normalized growth: 0.924
S. cerevisiae deletion strains, locus YPR025C, strain CCL1, active compounds read low
  normalized growth: 0.986
S. cerevisiae deletion strains, locus YPR106W, strain ISR1, active compounds read low
  normalized growth: 0.979
S. cerevisiae deletion strains, locus YPR111W, strain DBF20, active compounds read low
  normalized growth: 0.977
S. cerevisiae deletion strains, strain NNK1, active compounds read low
  normalized growth: 0.983
S. cerevisiae deletion strains, strain TSCII, active compounds read low
  normalized growth: 0.982

## O=C(CC(Nc1ccccc1)c1ccccc1)C1CC1 (stereo not given)
S. cerevisiae deletion strains, locus YAL013W, strain DEP1, active compounds read low
  normalized growth: 1
S. cerevisiae deletion strains, locus YBR229C, strain ROT2, active compounds read low
  normalized growth: 0.99
S. cerevisiae deletion strains, locus YCL061C, strain MRC1, active compounds read low
  normalized growth: 0.974
[7]
  normalized growth: 0.988
S. cerevisiae deletion strains, locus YDL134C, strain PPH21, active compounds read low
  normalized growth: 0.982
S. cerevisiae deletion strains, locus YDR150W, strain NUM1, active compounds read low
  normalized growth: 0.982
S. cerevisiae deletion strains, locus YEL061C, strain CIN8, active compounds read low
  normalized growth: 0.992
S. cerevisiae deletion strains, locus YGR078C, strain PAC10, active compounds read low
  normalized growth: 1.03
[8]
  normalized growth: 0.968
S. cerevisiae deletion strains, locus YHR087W, strain rtc3, active compounds read low
  normalized growth: 1.04
S. cerevisiae deletion strains, locus YJL187C, strain SWE1, active compounds read low
  normalized growth: 1
S. cerevisiae deletion strains, locus YJR043C, strain POL32, active compounds read low
  normalized growth: 0.996
[1]
  normalized growth: 0.969
S. cerevisiae deletion strains, locus YLR039C, strain RIC1, active compounds read low
  normalized growth: 0.869
S. cerevisiae deletion strains, locus YLR058C, strain SHM2 (second series), active compounds read low
  normalized growth: 0.998
S. cerevisiae deletion strains, locus YLR085C, strain ARP6, active compounds read low
  normalized growth: 0.992
S. cerevisiae deletion strains, locus YLR262C, strain YPT6, active compounds read low
  normalized growth: 0.938
S. cerevisiae deletion strains, locus YML094W, strain GIM5, active compounds read low
  normalized growth: 1.01
S. cerevisiae deletion strains, locus YMR219W, strain ESC1, active compounds read low
  normalized growth: 0.994
S. cerevisiae deletion strains, locus YMR263W, strain SAP30, active compounds read low
  normalized growth: 1.01
[2]
  normalized growth: 1.19
[3]
  normalized growth: 0.989
S. cerevisiae deletion strains, locus YNL153C, strain GIM3, active compounds read low
  normalized growth: 1.01
S. cerevisiae deletion strains, locus YNL298W, strain CLA4 (second series), active compounds read low
  normalized growth: 0.985
[4]
  normalized growth: 0.982
S. cerevisiae deletion strains, locus YNR030W, strain Alg12, active compounds read low
  normalized growth: 1
[5]
  normalized growth: 1.02
[6]
  normalized growth: 0.981
S. cerevisiae deletion strains, locus YPR135W, strain CTF4, active compounds read low
  normalized growth: 0.915
S. cerevisiae strains, strain wild type, active compounds read low
  normalized growth: 0.979
